Reference: the supplement of paper PMC10849652
Targets with a hit are over-represented here; the source holds about 7,900 in all. About 0.6% of all pairs of compound and target were hits.

Legend:
Assay in all cases: log2 fold change, soluble protein after heating vs DMSO (PISA); higher = thermal stabilisation; K562 cells, 10 uM, 30 min; active = over 0.2 and 3.5 SD of the protein, either way, in both replicates (recomputed)
[1] = compound: C1=CC=C(C=C1)[C@H](COC2=CC3=C(C=C2)NC(=O)N3)NC(=O)C4=CC=CN(C4=O)CC5=CC(=C(C=C5)F)F
Method in brief: (§1)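 Soluble protein was quantified by TMTpro 16plex LC-MS/MS after channel sums were equalised. It was obtained as the supernatant after 21,000xg for 90 min from pooled aliquots of K562 cells (2×10^6 cells/mL, 10 μM compound, 30 min) heated for 3 min across 48°C-58°C and extracted in PBS with 0.5% NP-40 at 4°C. Thermal stability values are relative to control samples and come from duplicates. They are given as log2 fold changes.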

[2] = compound: CC1=C(SC2=C1C(=N[C@H](C3=NN=C(N32)C)CC(=O)N)C4=CC=C(C=C4)Cl)C
Method in brief: as §1

[3] = compound: CC1=C2C(=CC=C1)N=C(N(C2=O)C3=CC=CC=C3C)CN4C=NC5=C(N=CN=C54)N
Method in brief: as §1

[4] = compound: Cc1sc2c(c1C)C(c1ccc(Cl)cc1)=N[C@@H](CC(=O)OC(C)(C)C)c1nnc(C)n1-2
Method in brief: as §1

[5] = compound: c1ccc([C@@H]2C[C@H]2NC2CCNCC2)cc1
Method in brief: as §1

Measured: log2 fold change

SMDT1 (UniProt Q9H4I9)
inactive: [1] 0.031 | [2] 0.018 | [3] -0.081 | [4] -0.019 | [5] 0.024

STAT5B (UniProt P51692)
Sequence of UniProt P51692 (P51692 whole entry, looked up): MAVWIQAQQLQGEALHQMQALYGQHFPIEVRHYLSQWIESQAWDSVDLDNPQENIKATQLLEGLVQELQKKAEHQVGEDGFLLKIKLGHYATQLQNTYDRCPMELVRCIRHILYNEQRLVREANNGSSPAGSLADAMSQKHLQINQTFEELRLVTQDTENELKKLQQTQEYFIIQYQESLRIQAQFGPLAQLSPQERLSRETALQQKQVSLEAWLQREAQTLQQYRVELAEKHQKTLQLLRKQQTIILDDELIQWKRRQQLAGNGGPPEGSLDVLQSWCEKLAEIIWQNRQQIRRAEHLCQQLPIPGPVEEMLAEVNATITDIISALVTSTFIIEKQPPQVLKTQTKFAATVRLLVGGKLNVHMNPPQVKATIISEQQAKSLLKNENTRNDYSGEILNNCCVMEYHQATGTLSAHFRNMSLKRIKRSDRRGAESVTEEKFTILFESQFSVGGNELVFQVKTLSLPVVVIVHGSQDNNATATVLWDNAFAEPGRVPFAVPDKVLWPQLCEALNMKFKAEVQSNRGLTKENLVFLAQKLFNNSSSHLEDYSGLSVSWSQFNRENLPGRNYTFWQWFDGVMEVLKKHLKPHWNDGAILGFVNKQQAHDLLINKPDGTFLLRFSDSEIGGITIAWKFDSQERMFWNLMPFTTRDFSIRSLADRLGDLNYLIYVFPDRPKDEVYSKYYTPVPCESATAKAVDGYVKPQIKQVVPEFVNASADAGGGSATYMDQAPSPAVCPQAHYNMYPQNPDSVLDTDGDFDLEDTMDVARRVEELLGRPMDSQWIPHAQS
inactive: [1] 0.036 | [2] 0.08 | [3] 0.05 | [4] 0.033 | [5] 0.052

SUOX (UniProt P51687)
inactive: [1] 0.01 | [2] 0 | [3] 0.096 | [4] -0.011 | [5] -0.021

TIMM44 (UniProt O43615)
inactive: [1] -0.099 | [2] 0.043 | [3] 0.088 | [4] 0.008 | [5] -0.017

SNX15 (UniProt Q9NRS6)
inactive: [1] 0.065 | [2] -0.032 | [3] 0.141 | [4] 0.279 | [5] -0.081

SPAG9 (UniProt O60271)
inactive: [1] -0.033 | [2] 0.002 | [3] 0.071 | [4] 0.024 | [5] -0.006

TARS2 (UniProt Q9BW92)
inactive: [1] -0.018 | [2] 0.025 | [3] 0.101 | [4] -0.019 | [5] -0.023

TEX30 (UniProt Q5JUR7)
Sequence of UniProt Q5JUR7 (Q5JUR7 whole entry, looked up): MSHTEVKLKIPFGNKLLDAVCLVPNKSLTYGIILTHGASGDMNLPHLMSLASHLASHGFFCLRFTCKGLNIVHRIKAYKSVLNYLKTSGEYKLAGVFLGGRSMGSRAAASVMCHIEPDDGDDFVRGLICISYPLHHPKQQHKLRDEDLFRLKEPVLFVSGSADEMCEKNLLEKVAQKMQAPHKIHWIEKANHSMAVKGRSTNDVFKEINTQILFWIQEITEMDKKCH
inactive: [1] -0.162 | [2] -0.141 | [3] 0.235 | [4] 0.12 | [5] 0.052

SPIRE1 (UniProt Q08AE8)
Sequence of UniProt Q08AE8 (Q08AE8 whole entry, looked up): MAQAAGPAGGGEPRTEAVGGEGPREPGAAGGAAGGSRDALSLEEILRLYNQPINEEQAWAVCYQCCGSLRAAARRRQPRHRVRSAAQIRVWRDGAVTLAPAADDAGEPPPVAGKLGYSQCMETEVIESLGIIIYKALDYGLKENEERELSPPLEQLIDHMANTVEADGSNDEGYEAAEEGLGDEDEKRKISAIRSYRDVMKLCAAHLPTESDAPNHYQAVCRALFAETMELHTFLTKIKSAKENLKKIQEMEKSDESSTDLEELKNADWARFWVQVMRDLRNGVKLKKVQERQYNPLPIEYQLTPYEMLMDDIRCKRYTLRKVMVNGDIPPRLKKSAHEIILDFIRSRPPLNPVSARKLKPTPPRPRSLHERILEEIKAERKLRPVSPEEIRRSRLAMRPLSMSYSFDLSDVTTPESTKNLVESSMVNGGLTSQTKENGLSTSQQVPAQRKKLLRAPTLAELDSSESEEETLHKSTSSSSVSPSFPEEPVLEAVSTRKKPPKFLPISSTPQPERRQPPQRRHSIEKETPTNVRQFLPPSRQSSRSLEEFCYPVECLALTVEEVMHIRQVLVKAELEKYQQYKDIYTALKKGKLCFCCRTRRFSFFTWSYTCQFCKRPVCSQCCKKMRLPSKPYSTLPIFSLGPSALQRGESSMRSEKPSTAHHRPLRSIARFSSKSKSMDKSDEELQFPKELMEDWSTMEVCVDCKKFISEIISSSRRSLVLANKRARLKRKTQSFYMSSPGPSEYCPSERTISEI
inactive: [1] 0.079 | [2] 0.002 | [3] 0.196 | [4] -0.01 | [5] 0.075

SRP68 (UniProt Q9UHB9)
inactive: [1] -0.041 | [2] 0.022 | [3] 0.039 | [4] 0.092 | [5] -0.029

SUCLG1 (UniProt P53597)
inactive: [1] 0.004 | [2] 0.073 | [3] 0.042 | [4] -0.021 | [5] -0.041

SNX1 (UniProt Q13596)
inactive: [1] -0.019 | [2] 0.029 | [3] 0.038 | [4] -0.003 | [5] -0.07

SRPRB (UniProt Q9Y5M8)
inactive: [1] -0.005 | [2] 0.014 | [3] 0.034 | [4] -0.017 | [5] -0.016

STARD3 (UniProt Q14849)
Sequence of UniProt Q14849 (Q14849 whole entry, looked up): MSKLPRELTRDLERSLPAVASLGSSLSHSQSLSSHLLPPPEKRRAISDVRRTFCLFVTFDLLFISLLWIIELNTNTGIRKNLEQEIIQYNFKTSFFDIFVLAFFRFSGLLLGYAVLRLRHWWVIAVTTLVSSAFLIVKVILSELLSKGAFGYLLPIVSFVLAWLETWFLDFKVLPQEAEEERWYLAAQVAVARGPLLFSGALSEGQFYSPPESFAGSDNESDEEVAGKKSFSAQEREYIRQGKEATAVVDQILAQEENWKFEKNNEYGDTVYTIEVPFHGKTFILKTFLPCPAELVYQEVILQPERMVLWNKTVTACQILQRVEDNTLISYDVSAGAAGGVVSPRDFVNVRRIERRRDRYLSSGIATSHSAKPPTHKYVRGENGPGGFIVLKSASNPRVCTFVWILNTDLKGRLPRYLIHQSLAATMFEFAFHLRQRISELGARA
inactive: [1] 0.011 | [2] -0.036 | [3] 0.14 | [4] 0.066 | [5] -0.153

STAT6 (UniProt P42226)
inactive: [1] -0.02 | [2] -0.019 | [3] 0.198 | [4] 0.009 | [5] -0.015

TLK2 isoform 2 (UniProt Q86UE8)
inactive: [1] 0.006 | [2] 0.021 | [3] 0.041 | [4] -0.007 | [5] 0.051

SLC38A9 (UniProt Q8NBW4)
inactive: [1] 0.053 | [2] -0.019 | [3] 0.065 | [4] -0.014 | [5] 0.042

TIMM29 (UniProt Q9BSF4)
inactive: [1] -0.034 | [2] 0.114 | [3] -0.026 | [4] -0.006 | [5] 0.031

STK38L (UniProt Q9Y2H1)
active: [2] 0.472
inactive: [1] -0.009 | [3] 0.162 | [4] 0.07 | [5] 0.224

TAOK1 (UniProt Q7L7X3)
inactive: [1] 0.057 | [2] 0.095 | [3] 0.041 | [4] 0.012 | [5] 0.002

STARD9 (UniProt Q9P2P6)
inactive: [1] -0.073 | [2] 0.147 | [3] -0.072 | [4] 0.042 | [5] -0.087

STAT3 (UniProt P40763)
inactive: [1] -0.033 | [2] 0.034 | [3] 0.1 | [4] 0.024 | [5] -0.006

TIMM10 (UniProt P62072)
Sequence of UniProt P62072 (P62072 whole entry, looked up): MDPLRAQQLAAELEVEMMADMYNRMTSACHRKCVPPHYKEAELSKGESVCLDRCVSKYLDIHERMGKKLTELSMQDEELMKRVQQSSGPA
inactive: [1] -0.013 | [2] -0.043 | [3] 0.042 | [4] -0.033 | [5] 0.022

SRSF10 (UniProt O75494)
inactive: [1] 0.001 | [2] -0.475 | [3] -0.187 | [4] 0.249 | [5] 0.17

TGFBI (UniProt Q15582)
inactive: [1] -0.115 | [2] -0.024 | [3] 0.019 | [4] -0.048 | [5] -0.08

SLC25A39 (UniProt Q9BZJ4)
inactive: [1] 0.031 | [2] -0.166 | [3] 0.149 | [4] 0.09 | [5] 0.019

SLC4A2 (UniProt P04920)
inactive: [1] -0.042 | [2] 0.016 | [3] 0.019 | [4] -0.038 | [5] 0.088

SLC35F6 (UniProt Q8N357)
inactive: [1] -0.034 | [2] -0.045 | [3] 0.064 | [4] -0.057 | [5] 0.067

ST3GAL2 (UniProt Q16842)
inactive: [1] 0.083 | [2] 0.006 | [3] 0.011 | [4] 0.005 | [5] 0.007

TEX264 (UniProt Q9Y6I9)
inactive: [1] -0.024 | [2] 0.03 | [3] -0.072 | [4] -0.084 | [5] -0.02

SNW1 (UniProt Q13573)
inactive: [1] 0.03 | [2] 0.015 | [3] -0.036 | [4] 0.055 | [5] -0.035

TBC1D15 isoform 3 (UniProt Q8TC07)
Sequence of UniProt Q8TC07 (Q8TC07 whole entry, looked up): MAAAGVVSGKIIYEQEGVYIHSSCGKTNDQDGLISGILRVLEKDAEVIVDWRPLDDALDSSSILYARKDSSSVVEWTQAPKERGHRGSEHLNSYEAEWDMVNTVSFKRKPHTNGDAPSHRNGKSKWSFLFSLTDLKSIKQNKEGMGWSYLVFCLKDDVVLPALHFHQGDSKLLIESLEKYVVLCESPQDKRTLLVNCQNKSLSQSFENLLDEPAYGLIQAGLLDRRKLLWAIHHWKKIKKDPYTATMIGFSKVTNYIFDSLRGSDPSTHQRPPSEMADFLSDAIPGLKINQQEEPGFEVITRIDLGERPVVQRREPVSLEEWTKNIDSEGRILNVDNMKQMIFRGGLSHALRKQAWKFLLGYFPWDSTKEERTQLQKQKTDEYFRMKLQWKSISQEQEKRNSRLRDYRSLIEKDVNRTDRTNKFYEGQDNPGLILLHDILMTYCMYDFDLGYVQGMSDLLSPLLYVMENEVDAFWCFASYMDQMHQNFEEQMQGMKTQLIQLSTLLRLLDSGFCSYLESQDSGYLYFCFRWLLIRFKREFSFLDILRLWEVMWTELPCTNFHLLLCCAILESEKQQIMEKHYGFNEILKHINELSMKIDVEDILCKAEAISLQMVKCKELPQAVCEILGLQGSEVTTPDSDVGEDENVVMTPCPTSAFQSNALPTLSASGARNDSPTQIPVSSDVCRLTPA
inactive: [1] -0.072 | [2] 0.013 | [3] 0.045 | [4] 0.005 | [5] -0.019

SUPT16H (UniProt Q9Y5B9)
inactive: [1] -0.238 | [2] 0.023 | [3] 0.279 | [4] -0.106 | [5] -0.006

TM9SF4 (UniProt Q92544)
Sequence of UniProt Q92544 (Q92544 whole entry, looked up): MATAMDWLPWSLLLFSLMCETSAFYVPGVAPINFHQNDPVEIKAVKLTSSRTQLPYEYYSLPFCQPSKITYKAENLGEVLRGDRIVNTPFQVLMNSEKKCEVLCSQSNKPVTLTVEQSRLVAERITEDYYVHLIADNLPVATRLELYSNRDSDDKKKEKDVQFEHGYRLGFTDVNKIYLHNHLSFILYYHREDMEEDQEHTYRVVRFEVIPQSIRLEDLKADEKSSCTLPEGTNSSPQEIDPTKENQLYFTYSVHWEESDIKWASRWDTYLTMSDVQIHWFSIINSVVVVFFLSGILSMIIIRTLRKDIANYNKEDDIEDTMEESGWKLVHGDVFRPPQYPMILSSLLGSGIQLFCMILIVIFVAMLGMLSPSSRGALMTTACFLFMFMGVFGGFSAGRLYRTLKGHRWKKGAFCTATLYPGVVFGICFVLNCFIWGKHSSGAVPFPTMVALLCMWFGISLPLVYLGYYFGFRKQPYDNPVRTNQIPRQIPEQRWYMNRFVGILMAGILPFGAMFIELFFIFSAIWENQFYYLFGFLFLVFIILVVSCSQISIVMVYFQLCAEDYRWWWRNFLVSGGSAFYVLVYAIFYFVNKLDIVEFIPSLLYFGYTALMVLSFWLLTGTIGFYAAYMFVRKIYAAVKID
inactive: [1] -0.038 | [2] 0.008 | [3] -0.001 | [4] -0.047 | [5] -0.032

TJP2 isoform 7 (UniProt Q9UDY2)
inactive: [1] -0.03 | [2] 0.084 | [3] 0.081 | [4] 0.04 | [5] -0.044

SNX11 (UniProt Q9Y5W9)
inactive: [1] 0.004 | [2] 0.063 | [3] 0.108 | [4] 0.057 | [5] -0.027

THYN1 (UniProt Q9P016)
inactive: [1] -0.024 | [2] 0.044 | [3] 0.043 | [4] 0.01 | [5] -0.067

SMIM20 isoform 2 (UniProt Q8N5G0)
Sequence of UniProt Q8N5G0 (Q8N5G0 whole entry, looked up): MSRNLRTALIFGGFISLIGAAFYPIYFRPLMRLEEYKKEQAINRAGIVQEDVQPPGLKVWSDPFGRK
inactive: [1] 0.019 | [2] -0.034 | [3] 0.081 | [4] -0.125 | [5] -0.1

SRSF6 (UniProt Q13247)
inactive: [1] -0.071 | [2] -0.453 | [3] -0.109 | [4] 0.217 | [5] 0.015

STAT5A (UniProt P42229)
inactive: [1] -0.028 | [2] 0.058 | [3] 0.134 | [4] -0.006 | [5] 0.008

SMAP (UniProt O00193)
inactive: [1] -0.082 | [2] 0.011 | [3] 0.03 | [4] -0.039 | [5] 0.003

SUCLA2 (UniProt Q9P2R7)
inactive: [1] -0.029 | [2] 0.07 | [3] 0.113 | [4] -0.017 | [5] -0.044

STIM1 (UniProt Q13586)
inactive: [1] -0.051 | [2] 0.044 | [3] 0.008 | [4] -0.014 | [5] -0.019

TCOF1 isoform 4 (UniProt Q13428)
inactive: [1] 0.016 | [2] 0.006 | [3] 0.018 | [4] 0.033 | [5] 0.042

SLC44A2 isoform 2 (UniProt Q8IWA5)
inactive: [1] 0.002 | [2] 0.077 | [3] -0.022 | [4] -0.045 | [5] 0.065

STK26 (UniProt Q9P289)
Sequence of UniProt Q9P289 (Q9P289 whole entry, looked up): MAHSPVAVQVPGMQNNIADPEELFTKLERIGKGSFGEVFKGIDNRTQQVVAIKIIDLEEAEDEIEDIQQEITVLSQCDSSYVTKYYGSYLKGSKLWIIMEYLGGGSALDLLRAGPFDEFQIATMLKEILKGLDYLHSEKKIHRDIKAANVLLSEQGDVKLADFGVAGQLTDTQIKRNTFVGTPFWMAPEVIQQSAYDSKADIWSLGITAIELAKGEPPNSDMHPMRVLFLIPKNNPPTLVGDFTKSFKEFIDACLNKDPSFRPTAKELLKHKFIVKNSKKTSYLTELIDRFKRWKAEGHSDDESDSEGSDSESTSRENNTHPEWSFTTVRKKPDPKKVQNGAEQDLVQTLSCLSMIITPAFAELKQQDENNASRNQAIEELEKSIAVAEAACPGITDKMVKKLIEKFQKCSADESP
inactive: [1] -0.077 | [2] -0.029 | [3] -0.006 | [4] 0.004 | [5] 0.026

STARD3NL (UniProt O95772)
inactive: [1] 0.027 | [2] 0.025 | [3] 0.142 | [4] 0 | [5] 0.039

SREK1 isoform 2 (UniProt Q8WXA9)
Sequence of UniProt Q8WXA9 (Q8WXA9 whole entry, looked up): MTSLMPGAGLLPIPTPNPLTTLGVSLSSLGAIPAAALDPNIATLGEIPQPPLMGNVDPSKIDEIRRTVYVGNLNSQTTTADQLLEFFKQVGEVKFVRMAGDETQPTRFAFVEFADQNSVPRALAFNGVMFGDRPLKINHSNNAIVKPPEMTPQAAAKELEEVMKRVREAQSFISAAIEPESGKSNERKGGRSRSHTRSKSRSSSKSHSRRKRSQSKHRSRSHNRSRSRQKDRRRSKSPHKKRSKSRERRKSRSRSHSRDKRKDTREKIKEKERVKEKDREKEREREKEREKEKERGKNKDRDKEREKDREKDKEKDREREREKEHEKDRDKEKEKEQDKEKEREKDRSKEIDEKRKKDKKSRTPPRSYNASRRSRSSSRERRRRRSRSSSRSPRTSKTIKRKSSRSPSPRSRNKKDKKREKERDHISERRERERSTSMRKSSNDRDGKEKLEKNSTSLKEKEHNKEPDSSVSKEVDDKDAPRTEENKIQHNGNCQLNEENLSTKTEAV
inactive: [1] 0.05 | [2] -0.06 | [3] -0.039 | [4] -0.037 | [5] 0.026

TLK1 (UniProt Q9UKI8)
inactive: [1] 0.007 | [2] 0.036 | [3] 0.036 | [4] -0.036 | [5] 0.018

STOM (UniProt P27105)
inactive: [1] 0.06 | [2] -0.019 | [3] -0.014 | [4] -0.021 | [5] 0.082

SYK (UniProt P43405)
inactive: [1] 0.21 | [2] -0.221 | [3] -0.041 | [4] 0.132 | [5] -0.105

SYNE1 (UniProt Q8NF91)
inactive: [1] -0.009 | [2] 0.24 | [3] 0.223 | [4] -0.018 | [5] -0.052

SLC39A11 (UniProt Q8N1S5)
Sequence of UniProt Q8N1S5 (Q8N1S5 whole entry, looked up): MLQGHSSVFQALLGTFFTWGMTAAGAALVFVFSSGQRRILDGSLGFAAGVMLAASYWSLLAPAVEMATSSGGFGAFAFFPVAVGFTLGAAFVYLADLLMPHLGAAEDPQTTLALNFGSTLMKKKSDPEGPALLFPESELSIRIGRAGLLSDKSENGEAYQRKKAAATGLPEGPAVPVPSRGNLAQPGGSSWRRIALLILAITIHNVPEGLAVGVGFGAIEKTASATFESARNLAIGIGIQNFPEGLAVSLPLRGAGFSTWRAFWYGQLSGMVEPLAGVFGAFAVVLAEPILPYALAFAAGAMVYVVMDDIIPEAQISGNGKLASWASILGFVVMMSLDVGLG
inactive: [1] 0.053 | [2] 0.072 | [3] 0.078 | [4] -0.323 | [5] -0.003
